The target of experiment [1] is ATP-dependent translocase ABCB1 (Homo sapiens) (UniProt P08183). As to the kind of experiment: P-glycoprotein substrate transport blockade – cell-based (AID 377). The note with it: MDR1-expressing cells, fluorescent substrate accumulation slope; stronger effect = higher value; concentration not given here.
Experiment [2] can be described thus: polyglutamine aggregate formation blockers (AID 1604). The note with it: polyglutamine-induced protein aggregation inhibition assay; stronger effect = higher value; tested at 2.5 µM.
The nature of experiment [3]: rescue of PC12 cells from polyQ htt toxicity – LDH release (AID 1610). The note with it: PC12 mutant huntingtin toxicity, final LDH at 4 uM, stronger effect = lower value. (Release of lactate dehydrogenase indicates damage to the cell membrane.)
A short description of experiment [4]: glutamate transport activators, MN-1 cells, MN-1 cell line (AID 1612).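 Note: tested at 1 µM final; 0% = mean of DMSO vehicle wells on each plate; positive means more glutamate uptake than control and negative means less.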 The note with it: MN-1 motor neuron cells, stronger effect = higher value.
The nature of experiment [5]: GFP-Q80 aggregate reduction, neuronal-like cells, cell-based, NGF-treated PC12, GFPQ80 (AID 1614).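 Note: lower means fewer inclusions and 0 means no inclusions at all.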 The note with it: PC12 NGF-treated GFP-polyQ80 inclusion reduction.
A short description of experiment [6]: 75Q-TubH aggregate inhibition, S. cerevisiae, yeast (AID 1616). The note with it: S. cerevisiae 75Q-TubH polyglutamine aggregation suppression; stronger effect = higher value.

Experimental findings from PubChem BioAssay are described below.

Inconclusive results are not listed. The source made the active and inactive calls. Cut-off read from the data, not from the text of the source: active = fluorescence slope change above about 50%; inconclusive = mostly about 31% to 49%; inactive = weaker than that.

ATP-dependent translocase ABCB1 (Homo sapiens), sequence (P08183 whole entry, looked up): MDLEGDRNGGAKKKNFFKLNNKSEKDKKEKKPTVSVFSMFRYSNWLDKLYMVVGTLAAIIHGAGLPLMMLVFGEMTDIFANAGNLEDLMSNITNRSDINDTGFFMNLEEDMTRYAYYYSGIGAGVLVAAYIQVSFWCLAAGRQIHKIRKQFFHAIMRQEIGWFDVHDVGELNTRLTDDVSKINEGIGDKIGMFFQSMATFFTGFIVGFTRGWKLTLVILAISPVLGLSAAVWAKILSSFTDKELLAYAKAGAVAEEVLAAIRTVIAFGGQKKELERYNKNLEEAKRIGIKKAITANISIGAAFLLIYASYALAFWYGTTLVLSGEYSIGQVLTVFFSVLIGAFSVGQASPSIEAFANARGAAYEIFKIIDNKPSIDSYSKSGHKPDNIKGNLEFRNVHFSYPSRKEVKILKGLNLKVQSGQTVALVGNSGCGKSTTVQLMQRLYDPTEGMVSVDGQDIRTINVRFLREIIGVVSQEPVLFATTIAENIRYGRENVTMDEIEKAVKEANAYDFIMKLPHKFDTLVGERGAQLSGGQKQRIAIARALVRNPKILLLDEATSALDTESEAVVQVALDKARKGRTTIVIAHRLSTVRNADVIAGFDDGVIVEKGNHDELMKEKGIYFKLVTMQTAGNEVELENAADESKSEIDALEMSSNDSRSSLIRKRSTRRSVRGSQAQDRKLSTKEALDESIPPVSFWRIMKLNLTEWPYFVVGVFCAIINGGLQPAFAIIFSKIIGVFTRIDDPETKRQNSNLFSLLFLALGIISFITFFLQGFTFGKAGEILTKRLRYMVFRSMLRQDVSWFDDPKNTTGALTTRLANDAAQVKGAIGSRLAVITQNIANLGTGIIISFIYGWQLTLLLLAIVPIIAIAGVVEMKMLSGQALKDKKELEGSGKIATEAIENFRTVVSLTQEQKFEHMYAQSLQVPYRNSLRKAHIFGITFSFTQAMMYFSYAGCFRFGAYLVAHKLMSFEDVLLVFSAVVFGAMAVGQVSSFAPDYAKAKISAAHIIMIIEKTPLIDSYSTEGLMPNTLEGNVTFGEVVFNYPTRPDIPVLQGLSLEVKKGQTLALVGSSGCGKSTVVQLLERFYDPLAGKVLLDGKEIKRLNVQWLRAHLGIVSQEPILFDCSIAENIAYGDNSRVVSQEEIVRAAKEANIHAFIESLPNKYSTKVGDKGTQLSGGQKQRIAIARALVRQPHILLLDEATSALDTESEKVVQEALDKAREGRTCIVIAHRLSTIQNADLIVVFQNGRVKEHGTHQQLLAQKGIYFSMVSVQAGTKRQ

Turning to `CCN(CC)CC#CCOC(=O)C(O)(c1ccccc1)C1CCCCC1` (stereo not given), the fluorescence slope change in experiment [1] was 225% (active).
Turning to `CC[C@H]1OC(=O)[C@H](C)[C@@H](O[C@H]2C[C@@](C)(OC)[C@@H](O)[C@H](C)O2)[C@H](C)[C@@H](O[C@@H]2O[C@H](C)C[C@H](N(C)C)[C@H]2O)[C@](C)(O)C[C@@H](C)CN(C)[C@H](C)[C@@H](O)[C@]1(C)O`, the inhibition of aggregation in experiment [2] was determined as 65.2%. In experiment [3], this compound showed a normalised LDH release of 0.795. In addition, in experiment [4], the glutamate uptake change amounted to 5.3%. The inclusion score in experiment [5] is 3. The same compound yielded an aggregation suppression score in experiment [6] of 0.581.
In the case of `O=C(c1ccc(OCCN2CCCCC2)cc1)c1c(-c2ccc(O)cc2)sc2cc(O)ccc12`, in experiment [1], the fluorescence slope change was 82.4% (active).
For the compound `CC(Cc1ccc(O)c(O)c1)(NN)C(=O)O` (stereo not given), the inhibition of aggregation in experiment [2] stood at 15.6%. For the same compound, the glutamate uptake change in experiment [4] stood at 6.68%. The inclusion score in experiment [5] was found to be 2. For the same compound, the aggregation suppression score in experiment [6] was 1.15.
Regarding `CC(C)(S)C(N)C(=O)O` (stereo not given), the inhibition of aggregation in experiment [2] was 94.4%. Moreover, the glutamate uptake change in experiment [4] was -17.3%. The inclusion score in experiment [5] is 2. Further, in experiment [6], the aggregation suppression score was 1.65.
